Measured values from ChEMBL document CHEMBL4513141, “CO-ADD screening of NIH (USA) - Clinical Collection” (2021).
Potency and affinity values are given separately.

Assays:
[1] = tested on: Klebsiella pneumoniae; settings: Concentration 20 uM; ASSAY_TEST Inhibition of Bacterial Growth; detection method Absorption (OD600); MEDIA CAMHB; plate type 384well; NBS; CORNING #3640; time 18 hr
[2] = tested on: Candida albicans; settings: 20 µM
[3] = tested on: Cryptococcus neoformans; settings: Concentration 20 uM; ASSAY_TEST Inhibition of Fungal Growth; detection method Resazurin; Absorption (OD600-OD570); plate type 384well; NBS; CORNING #3640

| Compound | Inhibition [1] | Inhibition [2] | Inhibition [3] |
| --- | --- | --- | --- |
| COC(=O)C[C@](O)(CCCC(C)(C)O)C(=O)O[C@@H]1C(OC)=C[C@]23CCCN2CCc2cc4c(cc2[C@H]13)OCO4 [OMACETAXINE MEPESUCCINATE] | 9.21% | 3.16% | 1.94% |
| O=C(O)CCCc1ccc(N(CCCl)CCCl)cc1 [CHLORAMBUCIL] | 9.18% | 2.65% | 0.85% |
| O=C(O[C@@H]1Cc2c(O)cc(O)cc2O[C@@H]1c1cc(O)c(O)c(O)c1)c1cc(O)c(O)c(O)c1 [EPIGALOCATECHIN GALLATE] | 17.83% | 3.47% | -2.04% |
| C[C@]12CC[C@H](O)CC1=CC[C@@H]1[C@@H]2CC[C@]2(C)C(=O)CC[C@@H]12 [PRASTERONE] | 10.09% | 14.5% | 2.55% |
| COc1cc(-c2ccc(=O)[nH]n2)ccc1OC(F)F [ZARDAVERINE] | 6.98% | 1.79% | 1.74% |
| Fc1ccc([C@@H]2CCNC[C@H]2COc2ccc3c(c2)OCO3)cc1.O=C(O)/C=C\C(=O)O | 6.3% | 2.04% | -6.92% |
| Cl.c1ccc2c(CC3=NCCN3)cccc2c1 [NAPHAZOLINE HYDROCHLORIDE] | 13.63% | 3.38% | -4.12% |
| Cl.Cl.OCCN1CCN(CCCN2c3ccccc3Sc3ccc(C(F)(F)F)cc32)CC1 [FLUPHENAZINE HYDROCHLORIDE] | 7.98% | 1.45% | -8.76% |
| COc1cc([C@@H]2c3cc4c(cc3[C@H](O)[C@H]3COC(=O)[C@H]23)OCO4)cc(OC)c1OC [PODOFILOX] | 15.68% | 0.66% | -1.83% |
| NC(=O)OCCCc1ccccc1 [PHENPROBAMATE] | 12.49% | 3.16% | -1.72% |
| NC1=NC(=O)C(c2ccccc2)O1 (configuration not stated) [PEMOLINE] | 13.09% | 1.75% | -5.45% |
| C[C@]12CCC(=O)C=C1CC[C@@H]1[C@@H]2CC[C@@]2(C)[C@H]1CC[C@]2(C)O [METHYLTESTOSTERONE] | 12.33% | 4.22% | 0% |
| CC(NC(C)(C)C)C(=O)c1cccc(Cl)c1.Cl (configuration not stated) [BUPROPION HYDROCHLORIDE] | 2.52% | 4.99% | 3.12% |
| CC(C)N(CCC(C(N)=O)(c1ccccc1)c1ccccn1)C(C)C.O=P(O)(O)O (configuration not stated) [DISOPYRAMIDE PHOSPHATE] | 5.68% | 3.35% | 0.14% |
| C[C@]12CC[C@H]3[C@@H](CCC4=CC(=O)CC[C@@]43C)[C@@H]1CC[C@@H]2O [TESTOSTERONE] | 3.5% |  | 1.59% |
| CN(C)CCOc1ccc(/C(=C(/CCCl)c2ccccc2)c2ccccc2)cc1.O=C(O)CC(O)(CC(=O)O)C(=O)O [TOREMIFENE CITRATE] | 8.47% | 1.73% | -7.47% |
